Pf apPOL inh: Pf-apPOL DNA polymerase inhibition; Recombinant Pf-apPOL, molecular beacon fluorescence, 1.5 h; inhibition, % at 10 µM; 210,000 compounds, 0.25% hits; AID 1794808
mHTT CaM bind: inhibitors of human mutant huntingtin-calmodulin interaction. P42858. AlphaScreen His-mHTT/GST-CaM binding, luminescence. inhibition, % at 15 µM. 190,000 compounds, 3.6% hits
Numbers stand for hits; - = inactive; . = no result given; ! = repeats disagree. This is a sample that favours compounds with a hit; in the whole collection about 3.6% have one here. Cut-off read from the data, not from the text of the source: active = inhibition above about 50%; inactive = the rest.

SMILES	Pf apPOL inh	mHTT CaM bind
Cc1ccc2nc(-c3ccc(N=Cc4ccccc4O)cc3)sc2c1	-	.
CCc1cc(=O)n(CC(=O)Nc2ccc(Cl)c(Cl)c2)c(-n2nc(C)cc2C)n1	-	-
Cc1ccc2ccc(C(Nc3ccccn3)c3cccc(O)c3)c(O)c2n1 (stereo not drawn)	-	76
Cc1cccc(C)c1N1CCC(C(=O)NCC2CCCO2)C1=O (stereo not drawn)	-	-
CCCn1c(NC(=O)c2ccco2)nc2ccccc21	-	-
Cc1cccc(Cc2c(C)nc(C)nc2N2CCN(C(=O)NC(C)C)CC2)c1	-	-
Cc1ccc(-c2noc(C3CCCN3C(=O)Cc3ccccc3C)n2)cc1 (stereo not drawn)	-	-
COc1ccc(C)cc1-n1cnc2cc(C(=O)NC3CCCCC3C)ccc21 (stereo not drawn)	-	66.0
COc1ccc(C2=NC3(CCCCC3)N(CC(=O)Nc3cccc(Cl)c3)C2=O)cc1	-	-
O=C(O)C1(c2ccc([N+](=O)[O-])cc2)CCCC1	-	94
C[C@@H](c1ccccc1)N1C[C@@H](COCc2ccccc2)Oc2cc(N3CC[C@H](O)C3)ccc2S1(=O)=O	-	55.4
Cc1cccc(C2C(C(=O)N3CCOCC3)c3ccccc3C(=O)N2C2CC2)c1 (stereo not drawn)	-	-
CC1CC(C)CN(C(=O)CSc2ccccc2)C1 (stereo not drawn)	-	-
CSc1nnc2c(n1)OC(c1ccc([N+](=O)[O-])o1)Nc1ccccc1-2 (stereo not drawn)	-	-
CC(=O)Nc1cc(C(=O)N2CCN(c3cccc(C)c3C)CC2)c2ccc(C)nc2c1	-	95
Cc1ccc(C)c(-c2csc(Nc3ccc(Cl)cc3)n2)c1	-	67
COc1ccc(CCCC(=O)Nc2cc(F)ccc2C)cc1	-	-
N=c1n(CCO)c2ccccc2n1Cc1ccc(Cl)c(Cl)c1	-	-
CC1CCc2c(sc3nc4c5ccccc5c(NCc5ccco5)nn4c(=O)c23)C1 (stereo not drawn)	-	-
COc1cccc(C(=O)N=c2sc(C)cn2CC(=O)N2CCCC2)c1	86.6	-
Cc1ccc(NC(=O)Nc2ccc3nnc(C)n3c2)cc1C	-	-
Cc1cccc(C(=O)Nc2ccc(I)cc2)c1	77	-
COc1ccc(OC)c(NC(=O)C2CCN(c3cc(N4CCSCC4)ncn3)CC2)c1	-	-
COc1ccc(OC)c(NC(=O)c2cn3c(n2)CSCC3)c1	-	-
Cc1ccc(C)c(CN2C(=O)NC3(CCN(C(=O)Cc4ccc(Cl)cc4)CC3)C2=O)c1	-	58
SMILES	Pf apPOL inh	mHTT CaM bind
CC(NC(=O)CC(C(=O)N1CCc2ccccc21)n1ccnc1)C12CC3CC(CC(C3)C1)C2 (stereo not drawn)	-	59
CC(C)NC(=O)N1CCCC(c2cccc(C(=O)NCCN(C)C)c2)C1 (stereo not drawn)	-	-
CS(=O)(=O)N(CC(=O)Nc1ccccc1)c1cc(C(F)(F)F)ccc1Cl	-	-
O=C(CCC(=O)N1CC2CCCN2c2ccccc21)NCCc1ccccc1Cl (stereo not drawn)	-	53
O=C(CSc1nc2ccccc2[nH]1)c1ccc(Cl)c(Cl)c1	-	51.1
O=C(C1CCCC1)N1CCCCC1CCN1CCCC1 (stereo not drawn)	-	-
O=C(O)c1ccc(S(=O)(=O)c2ccccc2)cc1	-	-
O=C(O)c1ccc2nc(-c3cccc(-c4nc5ccc(C(=O)O)cc5[nH]4)c3)[nH]c2c1	-	.
Cc1cccc(Nc2nc(-c3cccnc3)cs2)c1	-	-
COc1ccc2[nH]cc(CCNC(=O)CC3CCN(C(=O)C4CCCCC4)CC3)c2c1	-	-
CCn1ccc(C(=O)N2CCCC2c2nc(-c3cccc(C(F)(F)F)c3)no2)n1 (stereo not drawn)	-	88.3
CN(C(=O)c1nn2c(c1Cl)NC(c1cccs1)CC2C(F)(F)F)C1CCCCC1 (stereo not drawn)	-	77
N[C@@H](Cc1ccc(O)c(O)c1)C(=O)O	-	.
N#CC1=C(N)SC(N)=C(C#N)C1c1cccs1	-	63!
O=C(CSc1nnc(COc2ccccc2)n1-c1ccccc1)NC1CCCCC1	-	-
COc1ccc(C2=NC3(CCN(Cc4ccc(C)cc4)CC3)NC2=O)cc1	-	-
COc1ccc(C=CC(=O)c2cc(Br)ccc2O)cc1OC	-	-
CCN(CC)c1nc(C)nc2sc(C(=O)Nc3cc(OC)c(OC)c(OC)c3)c(C)c12	-	51.0
CC(C)c1noc(C2(NC(=O)c3ccoc3)CCCCC2)n1	-	-
COc1ccc(O)c(-c2cc(-c3ccccc3C)[nH]n2)c1	-	69
COc1cc(C(CCN2CCOCC2)c2c(OC)cc(OC)c3c(-c4ccccc4)cc(=O)oc23)cc(OC)c1OC (stereo not drawn)	-	75
COc1cccc(C2CC(=O)Nc3cc(C)c(C)cc32)c1 (stereo not drawn)	-	-
NC(=S)N/N=C/c1c2ccccc2cc2ccccc12	.	-

Bioassay records (PubChem)
